Screens: PubChem BioAssay, National Center for Advancing Translational Sciences (NCATS)
An excerpt weighted towards active compounds, which were near 11% of everything screened.
Pf growth 48h = P. falciparum growth inhibition at 48 hours (one generation); P. falciparum luciferase growth in erythrocytes, 48 h; Potency, µM (titrated, usually from 28.7 µM), without a hit: at the highest dose activity change, negative = inhibition, most hits filed as inhibitors; 310,000 compounds, 5.9% hits; AID 504832; note: % is set by controls: 0 for no effect and ±100 for the full control effect
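Erythrocytes infected with P. falciparum carrying an integrated firefly luciferase reporter (2% hematocrit, 0.1% parasitemia final) were exposed to compounds in RPMI 1640 with 0.5% Albumax at 37 C, 5% CO2. Growth inhibition was scored as reduced luminescence.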
NS1 inh = influenza NS1 inhibition; Potency, µM (doses to about 46.1 µM), for inactives: top-dose activity, positive = more growth; 270,000 compounds, 0.4% hits; AID 2326; calls by dose curve; note: actives are rising curves; nearly all actives have a fitted effect of over 50% in size
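Growth recovery, yeast-based: influenza A NS1 expressed in S. cerevisiae causes slow growth, and suppressors are detected by OD600. The parent strain without NS1 is used as positive control.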
AMA1 RON2 block = AMA1-RON2 (P. falciparum) interaction inhibition | 360,000 compounds, 0.2% hits | Potency, µM (top dose mostly 58.2 µM), for inactives: at the highest dose activity change, negative = inhibition, most hits filed as inhibitors | AlphaScreen AMA1-biotinylated RON2 peptide binding;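 note: 0% = vehicle wells and -100% = peptide control; nearly all actives have a fitted effect of over 45% in size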
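AMA1 (3D7) with his tag at 25 nM final met compounds first, then biotinylated RON2 peptide at 25 nM; detection used donor plus acceptor beads, 10 µg/mL apiece, read by AlphaScreen after 30 min at room temperature.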
Pf growth 96h = P. falciparum growth inhibition at 96 hours; P. falciparum luciferase reporter growth, 96 h; Potency, µM (highest dose often 28.7 µM), for the others: at the top dose activity change, negative = inhibition, hits mostly inhibitors; 320,000 compounds, 6.9% hits; note: % is set by controls: 0 for no effect and ±100 for the full control effect
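Two parasite generations (96 h, 37 C, 5% CO2) of compound exposure in infected erythrocytes (0.05% parasitemia, 2% hematocrit). Luciferase-reporter P. falciparum; decreased luminescence indicates inhibited growth, aimed at apicoplast-acting delayed death.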
Sm TGR block = inhibitors of Schistosoma mansoni thioredoxin glutathione reductase; purified TGR, DTNB reduction, TNB absorbance 405 nm; 360,000 compounds, 3% hits; Potency, µM (titrated, usually from 114 µM), for the others: at the highest dose activity change, negative = inhibition, usual class: inhibitors; Q962Y6; note: % is set by controls: 0 for no effect and ±100 for the full control effect; nearly all actives have a fitted effect of over 60% in size
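First, TGR (20 nM dispensed) and NADPH were mixed with compound. Second, a 15 min room-temperature incubation followed. Third, further NADPH and then DTNB were added to start the reaction. Finally, TNB absorbance was monitored kinetically.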
* hit, by the source's call; ? = inconclusive; nt = no result shown; [ ] = remark or other dose. Unless noted, calls come from the whole dose curve; as a rule, active = well fitted curve in the direction sought with a large enough effect; inconclusive = small, poorly fitted or top-dose-only effect, or another doubt; inactive = no such curve, though single readings can be large; an effect the other way counts as inactive or inconclusive. Potency is the fitted concentration of half-maximal effect.

SMILES	Pf growth 48h	NS1 inh	AMA1 RON2 block	Pf growth 96h	Sm TGR block
COCCNC(=O)CSc1n[nH]c(=O)n1CCc1ccccc1	-12.3%	4.0%	6.9%	6.3%	-6.9%
Cc1cccc(NC(=O)c2nc[nH]c2C(=O)N2CCN(c3ccccc3)CC2)c1	nt	nt	18.8%	nt	nt
COc1ccc(CNC(=O)[C@H](C)NC(=O)C2CCN(C(=O)[C@@H](N)CCSC)CC2)cc1	-10.6%	12.6%	20.1%	?	-19.5%
COc1ccc(OCC(=O)NCc2ccc3c(c2)CCN3C(=O)c2ccc(F)cc2)cc1	nt	nt	nt	nt	-1.3%
CCc1nc2ccc(C(=O)N(C)CCCN(C)C)cn2c1N(C)Cc1cc2ccccc2s1	nt	nt	-5.0%	nt	nt
CC1(C)CC[C@]2(CO)CC[C@]3(C)C(=CCC4[C@@]5(C)CC[C@H](O)[C@@](C)(CO)C5CC[C@]43C)[C@@H]2C1 (some centres undefined)	nt	nt	3.9%	nt	nt
CCOc1cc(/C=C/C(=O)Nc2ccc(C(=O)NCCN(CC)CC)cc2)ccc1OCC(C)C	2.62µM*	nt	-5.6%	0.522µM*	10.3%
CN(CC(O)CON=C1c2ccccc2-c2ccccc21)S(=O)(=O)c1ccc(Br)cc1 (centres undefined)	6.57µM*	20.1%	2.2%	?	-6.2%
CN(Cc1cn(Cc2ccccc2)nc1-c1ccc2c(c1)OCO2)Cc1nccn1C	?	-1.0%	-19.1%	14.7µM*	-4.9%
O=C(COC(=O)COc1ccccc1)Nc1cccc([N+](=O)[O-])c1	39.1%	0.2%	-2.7%	56.8%	4.6%
COc1ccc(NC(=O)C(=O)NCC2(c3ccccc3)CCCC2)c(OC)c1	nt	nt	nt	nt	-1.2%
COc1cccc2cc(C(=O)NNC(=O)c3ccc(Br)cc3)c(=O)oc12	5.0%	nt	106.0%	?	-25.7%
CCCC(=O)Nc1ccccc1NC(=O)c1ccc(OCC)c(OCC)c1	3.6%	4.7%	-20.9%	-4.4%	3.6%
Cn1cc(/C=C2/SC(=O)N(c3ccccc3)C2=O)c2ccccc21	53.5%	15.1%	-6.3%	153.9%	0.0%
CCOC(=O)/C(=C\c1ccccc1)C(=O)c1cc(C(C)=O)c(Nc2ccccc2)s1	nt	2.7%	19.7%	?	-7.4%
CN(C)C(=S)NC(=O)C12CC3(C)CC(C)(CC(C)(C3)C1)C2	-13.1%	-4.8%	91.2%	?	5.7%
CN1C(=O)C(C)(C)c2cc(S(=O)(=O)N3CCN(c4cccc(Cl)c4)CC3)ccc21	?	12.4%	-3.9%	6.3%	-3.0%
CCOC1=C2CN(S(=O)(=O)c3ccc(C)cc3)C(c3cccc(Cl)c3)CC2N(S(=O)(=O)c2ccc(Cl)cc2)C(c2ccccc2)C1 (centres undefined)	nt	nt	3.3%	nt	nt
COc1ccc(OCc2nnc(SCC(=O)N3CCCCC3)o2)cc1	3.8%	-12.2%	1.4%	11.7µM*	10.3%
O=C(CCCn1c(SCC(=O)NC2CCCCC2)nc2ccccc2c1=O)NCC1CCCO1 (centres undefined)	?	4.3%	-17.3%	11.7µM*	5.1%
COC(=O)[C@]1(CC(C)C)N[C@H](c2ccc(-c3ccc(F)cc3)cc2)[C@@H]2C(=O)N(C)C(=O)[C@@H]21	3.29µM*	nt	-6.8%	6.57µM*	?
Cc1occc1C(=O)N1CCN(c2ccc(Cl)cc2)CC1	14.6%	-20.3%	-6.8%	4.65µM*	?
O=C(Nc1ccccc1Oc1cccnc1)C1CCCN(Cc2ccccc2O)C1 (centres undefined)	13.1µM*	15.9%	1.0%	0.0%	12.1%
CSc1cccc(NC(=S)N2CCC(N(C)C3CCCCC3)CC2)c1	-6.5%	nt	-2.5%	?	44.7µM*
N#CC1=C2SCN(c3ccccc3)CN2C(=O)CC1c1ccccc1Cl (centres undefined)	nt	-25.6%	-6.3%	?	22.4µM*
SMILES	Pf growth 48h	NS1 inh	AMA1 RON2 block	Pf growth 96h	Sm TGR block
CC1(C)CC(=O)c2cc(OCC(=O)N3CCOCC3)ccc2O1	-11.8%	0.5%	7.7%	-14.1%	-0.2%
Cc1cc(N2C(=O)C(O)=C(C(=O)c3cc4ccccc4o3)C2c2cccs2)no1 (centres undefined)	-8.5%	-1.4%	-1.5%	-7.6%	56.2µM*
O=C(Nc1ccc2oc(=O)ccc2c1)c1ccc(-c2cccc(Cl)c2)o1	10.4µM*	-1.9%	-3.6%	?	22.4µM*
COc1ccccc1OCCNC(=O)c1ccco1	35.8%	0.5%	15.9%	68.3%	4.9%
Cc1ccc(C(=O)NCc2ccco2)cc1S(=O)(=O)N1CCCCC1	?	5.1%	-2.1%	2.33µM*	?
COc1ccc(CNC(=O)CN(C(=O)c2csnn2)c2ccc(C(C)=O)cc2)cc1	10.4µM*	-1.1%	11.7%	-0.1%	-19.5%
Cc1oc(S(=O)(=O)N2CCCCC2)cc1NC(=O)Nc1ccc(F)cc1	?	-1.5%	-1.5%	5.86µM*	10µM*
N#Cc1c(N2CCN(c3ccc(F)cc3)CC2)nc(N)c2c(N)nc3c(c12)CC(=O)N3C1CC1	0.928µM*	nt	51.3%	2.62µM*	-31.3%
CCOC(=O)C1(CCOc2ccccc2)CCN(Cc2cccc(OC)c2)CC1	nt	nt	-0.4%	nt	nt
Cc1ccc2[nH]c3c(c2c1)CN(C(=O)CN1c2ccc(F)cc2CCC1C)CC3 (centres undefined)	11.7µM*	-19.4%	-23.0%	13.1µM*	-0.2%
Cc1ccc(S(=O)(=O)Nc2cccc(-c3ccc(N4CCCCCC4)nn3)c2)cc1C	22.0%	4.0%	6.1%	13.1µM*	-28.2%
Cc1csc(NC(=O)c2cnccn2)n1	141.8%	4.2%	26.6%	nt	-7.2%
CCOC(=O)/C(C#N)=C/Nc1ccccc1NS(=O)(=O)c1ccc2c(c1)OCCO2	9.28µM*	nt	74.7%	11.7µM*	1.1%
COc1cc(NC(C)C(=O)N2CC(C)OC(C)C2)cc(OC)c1 (centres undefined)	4.65µM*	0.2%	-14.4%	nt	-8.9%
CCS(=O)(=O)c1nc(S(=O)(=O)c2ccc(Cl)cc2)c(NCCOC)s1	?	nt	7.6%	-19.5%	-10.2%
Cc1ccc(S(=O)(=O)N2CCN(C(=O)c3ccc(Br)o3)CC2)c(C)c1	6.57µM*	-11.5%	-11.3%	?	-6.9%
COc1ccc([N+](=O)[O-])cc1NC(=O)Nc1ccccc1	-0.2%	11.1%	15.9%	-0.4%	7.7%
Cn1c(=O)n(Cc2ccc(F)cc2)c(=O)c2c1nc1n2CCN1Cc1ccco1	?	nt	-12.5%	?	-5.6%
CN(C(=O)c1cccc(NC(=O)Cc2ccc(NC(=O)C3CCN(C(=O)C4CCCC4)CC3)cc2)c1)C1CC1	nt	nt	-5.4%	nt	nt
